Bcl-B Bim block = disrupts Bim peptide binding to human Bcl-B. bead-based flow cytometry. actives 0.073% (n = 190,000). AID 951. inhibition, % at 10 µM;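 note: 0% = tracer peptide without compound and 100% = reference inhibitor peptide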
Wee1 degr inh = human Wee1 degradation inhibition, primary screen; P30291; HeLa Luc-Wee1K328M stability, luciferase luminescence; 100% = proteasome inhibitor MG132 effect; reporter increase, % at 5 µM; actives 1.2% (n = 220,000); AID 1321;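 active = activation above the mean of all tested compounds plus 3 SD, set per screening run, cut at about 8.8% in these data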;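 note: cells exposed to compound for 20 h before luminescence read; 0% = DMSO alone and 100% = MG132 at 30 µM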
Bcl-W Bim block = inhibitors of Bim-Bcl-W interaction, human | Q92843 | bead-based flow cytometry, Bim peptide-Bcl-W binding | inhibition, % at 10 µM | actives 0.02% (n = 190,000) | AID 952;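 note: 0% = bound tracer without compound and 100% = peptide blocker; higher means less fluorescent Bim peptide bound to Bcl-W beads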
Bim-Bfl-1 = inhibitors of Bim-Bfl-1 interaction, human; Q16548; Bead-based flow cytometry, Bim-Bfl-1 binding inhibition; inhibition, % at 10 µM; actives 0.12% (n = 190,000); AID 1008;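 note: 0% = wells without compound plus tracer and 100% = blocker peptide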
Target sequence (Q16548 whole entry, looked up): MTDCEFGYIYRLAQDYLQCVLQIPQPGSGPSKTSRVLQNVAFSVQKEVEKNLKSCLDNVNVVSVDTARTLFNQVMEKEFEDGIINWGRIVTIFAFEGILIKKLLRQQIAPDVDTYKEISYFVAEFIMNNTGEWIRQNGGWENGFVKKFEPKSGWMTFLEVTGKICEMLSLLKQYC
Bcl-XL Bim block = inhibitors of Bim-Bcl-XL interaction, human; inhibition, % at 10 µM; actives 0.04% (n = 190,000); AID 1007; Bim peptide-Bcl-XL binding, bead flow cytometry, fluorescence
Bim-Bcl-2 = disrupts Bim peptide binding to human Bcl-2. AID 950. actives 0.06% (n = 190,000). Bead-based flow cytometry, Bim peptide-Bcl-2 binding. inhibition, % at 10 µM; in the data active = inhibition above about 40%;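 note: 0% = no compound wells with probe peptide and 100% = reference peptide inhibitor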
Target sequence (P10415 whole entry, looked up): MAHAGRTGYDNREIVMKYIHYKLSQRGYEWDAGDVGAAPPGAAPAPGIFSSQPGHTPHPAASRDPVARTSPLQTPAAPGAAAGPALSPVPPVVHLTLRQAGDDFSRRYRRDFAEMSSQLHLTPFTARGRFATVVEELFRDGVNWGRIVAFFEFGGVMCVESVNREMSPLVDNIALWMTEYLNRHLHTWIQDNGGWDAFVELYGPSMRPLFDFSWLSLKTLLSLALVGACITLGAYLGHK
Active calls of the source: *; . = not tested or not shown; ! = repeats disagree. This is a sample that favours compounds with a hit; in the whole collection about 1.4% have one here. Cut-off read from the data, not from the text of the source, unless noted: active = inhibition above about 40%.

SMILES	Bcl-B Bim block	Wee1 degr inh	Bcl-W Bim block	Bim-Bfl-1	Bcl-XL Bim block	Bim-Bcl-2
CCN(CC)S(=O)(=O)c1ccc(OC)c(NC(=O)CSc2cc(C)ccc2C)c1	-7	3	-1	1	-7	-4
CCOC(=O)c1sc(NC(=O)CSc2nc(-c3ccco3)cc(C(F)(F)F)n2)c(C(=O)OC(C)C)c1C	.	0	.	.	.	.
COc1ccccc1Cn1nnc2c(=O)[nH]c(C3CCN(C(=O)c4ccccc4Cl)CC3)nc21	12	0	3	-12	0	-6
O=C(COC(=O)c1ccc(S(=O)(=O)N2CCCC2)cc1)NCc1cccs1	-1	3	0	-2	0	-1
O=C(Nc1nc2ccc(S(=O)(=O)N3CCCC3)cc2s1)C1CCCCC1	-22	11*	-4	13	-6	-2
COc1ccccc1Cn1nnc2c(=O)[nH]c(C3CCN(C(=O)c4ccc(C)cc4)CC3)nc21	50*	0	-2	-1	-3	-1
CN(C)S(=O)(=O)c1ccc(Cl)c(NC(=O)COC(=O)c2cc(-c3ccccc3)nc3ccccc23)c1	-7	-2	-1	0	-4	-5
Cc1ccc2nc(/C(C#N)=C\c3ccc(N4CCOCC4)o3)[nH]c2c1	-5	9.4*	3	12	0	6
CC1=CC(=O)c2ccccc2C1=O	-2	-2	0	23	0	-1
COC(=O)CS(=O)(=O)c1cccc2cccnc12	0	1	2	-6	-1	0
O=C1NC(c2ccc3c(c2)OCO3)Nc2ccccc21 (stereo not drawn)	-1	11*	-1	-1	0	-1
Cc1ccccc1C(=O)Nc1ccc(C(=O)N/N=C/c2ccc(O)c(Br)c2)cc1	0	-2	0	3	1	0
O=C(O)c1ccc(COc2ccccc2Cl)cc1	-2	9.1*	-1	-1	-3	-2
Cc1cccn2cc(COc3ccc(-c4ccccc4)cc3)nc12	-6	0	-2	-5	-2	-3
O=C(Cn1cc(C(=O)C(F)(F)F)c2ccccc21)N1CCOCC1	2	-2	-2	8	2	5
COC(=O)c1c(C)cc(C)n2c1nc1ccccc12	0	9.8*	-1	-2	0	-2
COc1ccc(Nc2oc(-c3ccc(Cl)cc3)nc2C#N)cc1	0	2	0	0	-1	2
CSCCC(NC(=O)OC(C)(C)C)C(=O)Oc1ccc2c(=O)c(-c3ccc4c(c3)OCCO4)coc2c1 (stereo not drawn)	0	9.9*	0	0	0	-2
CN(C)S(=O)(=O)N(CC(=O)Nc1ccccc1C(F)(F)F)c1ccccc1	.	0	17	.	19	86*
O=C(NCC1CCCO1)c1cc2ccccc2oc1=O (stereo not drawn)	-3	-4	1	-5	-1	-6
CCCCCOC(=O)CSc1nnc(-c2cc(OC)c(OC)c(OC)c2)o1	-4	9.0*	2	-9	-3	-6
COc1ccccc1NC(=O)c1csc2c1CCCC2	1	0	0	-3	0	0
CC(=O)c1sc2nsc(SCCN3CCOCC3)c2c1N	.	9.0*	.	.	.	.
CCCCCN1CC(O)=C(c2nc3ccccc3[nH]2)C1=N	-1	10*	1	-6	-2	0
CCCCN(C)C(=O)c1cc2cc3cc(OC)ccc3nc2o1	-5	10*	-2	-8	-4	-3
SMILES	Bcl-B Bim block	Wee1 degr inh	Bcl-W Bim block	Bim-Bfl-1	Bcl-XL Bim block	Bim-Bcl-2
COc1cc(CNCc2ccccn2)ccc1OCc1ccccc1Cl	-12	-2	-17	-8	-16	-10
Cc1ccccc1OCC(=O)Nc1ccc2c(c1)n(C)c(=O)n2C	0	1	-1	-2	0	-3
Cc1sc(NC(=O)c2ccc(Cl)s2)c(C(N)=O)c1C	-9	9.6*	-1	-10	-21	-18
CCOC(=O)c1[nH]c2ccccc2c1NC(=O)c1ccc(S(=O)(=O)N2CCCCC2)cc1	-1	0	0	0	-1	2
CCOCCCNC(=O)/C(C#N)=C/c1cc(C)c(O)c(C)c1	-2	8.9*	0	-5	-1	2
COc1ccc(N2C(=O)C(=O)/C(=C(/O)c3ccc(C)cc3)C2c2cccnc2)cc1 (stereo not drawn)	-5	10*	-2	0	-5	1
Oc1ccc(F)cc1-c1cc(-c2ccc3c(c2)OCCO3)n[nH]1	-10	9.5*	2	-8	0	-11
CCOC(=O)N/N=C\C=C\c1ccc2c(c1)OCO2	-6	6	-1	-17	-4	-12
CCOC(=O)N1CCN(c2ccccc2OC)CC1	.	9.6*	.	.	.	.
CCn1c(CSCc2ccccc2)n[nH]c1=S	-14	9.1*	-2	0	-4	-1
O=C(Nc1ncc(Cc2ccccc2)s1)c1cccs1	4	9.0*	-3	12	1	8
OCCN1CCN(CCCc2c3c(cc4c2CCC4)CCC3)CC1	61*	-4	32	13	32	21
CSc1ccccc1NC(=O)CN(c1ccccc1)S(=O)(=O)N(C)C	-6	2	0	-10	-2	0
Cc1ccc(/C=N/n2c(C3CCCCC3)n[nH]c2=S)s1	1	-1	0	0	-1	-2
C/C=C/c1cc(CN2CCN(c3ccc(OC)cc3)CC2)c(O)c(OC)c1	-5	-1	-1	0	-1	0
O=C(COC(=O)Cc1ccc(Br)cc1)NCc1ccc(F)cc1	3	-1	0	3	1	-1
CC(C)OC(=O)CCCCCN1C(=O)CSC1=S	-3	9.0*	-1	-1	0	-1
O=[N+]([O-])c1cccc(-c2noc(-c3ccco3)n2)c1	.	8.9*	.	.	.	.
CN1CCc2cccc3c2[C@@H]1Cc1ccc(O)c(O)c1-3	-12	-2	51*	40*	22	40*
O=C(COC(=O)/C=C/c1ccc(Cl)cc1Cl)NCc1ccco1	-2	9.7*	-1	-5	-1	-1
CCCCOc1ccc(CN(CCO)CCO)cc1[N+](=O)[O-]	-4	0	-1	-12	-3	-7
CCC(C(=O)NC1CCCC1)N(C(=O)Cn1nnc(-c2ccc(C)o2)n1)c1cnc2ccccc2c1 (stereo not drawn)	-10	9.8*	0	-15	-4	-5
CSc1nccc(-c2sc(SC)c(C#N)c2-c2ccccc2)n1	.	-2	.	.	.	.
CCOc1cc2c(C#N)c(N3CCNCC3)nc(N)c2c(N)n1	53*	4	17	8	18	17
COc1ccc(-c2noc(-c3ccc4c(c3)OCO4)n2)cc1	-8	1	0	-18	-10	-13
O=C(NCc1ccc(Cl)cc1)C(=O)Nc1nccs1	-1	-4	-7	-2	-11	-3
